# In the library only some 6.6% were active in any assay of this set; here they are far more common.
# GDH-TPI counter-1 – counter-screen for M. tuberculosis FBA inhibitors: GDH-TPI coupled enzymes; 1.2% of 360,000 active; GDH-TPI coupled enzyme counterscreen, NADH absorbance; inhibition, % at 4.8 µM; in the data active means inhibition above about 30%;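 further: 0% = DMSO wells and 100% = wells lacking the enzyme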
# Autofluor counter – compound fluorescence in toxin protease inhibitor counterscreen. fluorescence intensity (test concentration not listed). 3.1% of 360,000 active. compound autofluorescence counterscreen, microsphere flow cytometry; active compounds read high. AID 624483; in the data active means fluorescence intensity above about 16000; inconclusive means no clear call, values can overlap the other calls
# Anthrax LF prot – inhibitors of Bacillus anthracis lethal factor protease | inhibition, % at 10 µM | 0.12% of 360,000 active | P15917 | multiplex microsphere protease cleavage assay, LF; further: plate controls were buffer without enzyme for full effect and enzyme alone for no effect
# BoNT-F LC inh – inhibitors of Botulinum neurotoxin F light chain protease. Multiplex microsphere protease cleavage assay, flow cytometry. inhibition, % at 10 µM. 0.22% of 360,000 active; in the data active means inhibition above about 35%, passing the limit was not always enough; inconclusive means no clear call, values can overlap the other calls; further: plate controls were buffer without enzyme for full effect and enzyme alone for no effect
# BoNT A protease – BoNT A light chain protease inhibition | multiplex microsphere protease substrate cleavage, flow cytometry | inhibition, % at 10 µM | 0.17% of 360,000 active | AID 588499; further: plate controls were buffer without enzyme for full effect and enzyme alone for no effect
# FBA Mtb inh – inhibitors of M. tuberculosis fructose-bisphosphate aldolase. 2.3% of 360,000 active. P9WQA3. inhibition, % at 1 µM. purified M. tuberculosis FBA, fluorescence read-out; in the data active means inhibition above about 27%;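 further: 0% = vehicle and 100% = reference inhibitor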
# Mtb FBA confirm – Mtb FBA inhibition, confirmed. shares compounds with FBA Mtb inh. purified M. tuberculosis FBA, fluorescence read-out. inhibition, % at 1 µM. 78% of 5,600 active. AID 651616; in the data active means inhibition above about 27%;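 further: 0% = vehicle wells and 100% = reference inhibitor wells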
# GDH-TPI counter-2 – GDH-TPI inhibition counter-screen for FBA inhibitors | shares compounds with FBA Mtb inh | 81% of 5,600 active | GDH-TPI coupled enzyme counterscreen, fluorescence | inhibition, % at 1 µM | AID 652141; in the data active means inhibition above about 10%
# * hit, by the source's call; ? = inconclusive; . = no result shown; + = active, no number. Unless noted, no stated cut-off is given here; in the data, active means inhibition above about 30%; inconclusive means no clear call, values can overlap the other calls; inactive means below that.
SMILES,GDH-TPI counter-1,Autofluor counter,Anthrax LF prot,BoNT-F LC inh,BoNT A protease,FBA Mtb inh,Mtb FBA confirm,GDH-TPI counter-2
CCN(CC)CCNC(=O)c1cc2c(=O)n(C)c3ccccc3c2s1,11.0,3897,4.4,-31.4,-2.4,70.8*,129.1*,86.9*
CCOC(=O)N1CCN(C(=O)c2cnn3c(C)c(Cc4ccc(C)cc4)c(C)nc23)CC1,4.9,23293*,0.5,1.3,?,34.2*,114.9*,91.6*
O=C(c1ccco1)N1CCCC(c2nc3c(nnn3Cc3c(Cl)cccc3Cl)c(=O)[nH]2)C1 (centres undefined),0.0,5731,-2.2,1.5,-1.1,0.1,.,.
CCc1ccc(-c2nc(SCC(=O)c3c(N)n(C)c(=O)n(C)c3=O)n[nH]2)cc1,2.6,2901,-3.3,-5.2,-0.5,29.2*,69.0*,55.8*
CCn1c(=O)c2cc(C(=O)NCCCOC)sc2c2ccccc21,26.5,4064,-7.3,-0.4,-0.3,53.6*,+,186.0*
CN1CN(C)c2cccc3cccc1c23,15.7,4575,-11.8,-35.6,-2.8,97.9*,47.7*,39.8*
CCCCn1c(-c2ccc(F)c(F)c2)nc2cc3[nH]c(=O)c(C(C)C)nc3cc21,17.0,3868,-9.1,-26.7,5.4,51.9*,113.3*,92.1*
COc1cccc2c(=O)cn[nH]c12,19.1,2462,-1.3,2.6,-0.6,76.4*,5.8,-4.5
O=C(NN1C(=O)NC2(CCCCC2)C1=O)c1ccc(-c2ccc(Cl)cc2)o1,8.4,4225,1.9,-6.5,-0.5,34.7*,157.3*,123.6*
O=c1[nH]c2cc3c(cc2cc1CN(CCCO)Cc1nnnn1Cc1ccc(F)cc1)OCO3,24.4,2173,-0.1,-1.1,0.8,35.9*,35.4*,29.8*
CS(=O)(=O)c1ccc(-c2cnc3c(NC=O)cc(-c4ccsc4)cn23)cc1,18.6,3261,-6.3,-3.3,0.0,28.6*,166.5*,135.8*
CCCS(=O)(=O)NC(=O)C1(C)CCCN(C(=O)c2cccc(C(F)(F)F)c2)C1 (centres undefined),-6.2,4300,-3.1,-11.5,-0.7,0.3,.,.
CC1C(c2ccccc2)=Nn2c(=O)n(-c3ccccc3)c(=O)n21 (centres undefined),0.9,4015,-10.8,-5.5,-0.4,103.4*,+,+
O=C(O)c1ccc(C2Nc3ccccc3C(=O)N2Cc2ccccc2)cc1 (centres undefined),0.4,5181,-0.8,-1.0,0.3,76.5*,8.8,5.2
COc1ccc(NC(=O)CCc2nnc3ccc(NCc4ccco4)nn23)cc1OC,0.7,3900,-1.9,3.0,1.4,89.1*,141.6*,118.4*
CCOC(=O)N1CCN(C(=O)c2ccc(S(=O)(=O)Nc3ccc(C)cc3)cc2)CC1,11.4,3038,-2.6,-7.6,-0.2,3.4,.,.
O=C(NCCN1CCOCC1)c1cc(-c2ccccc2)nc2ccccc12,11.5,3619,-6.7,0.1,-0.2,0.4,.,.
Nc1ccccc1C(=O)N1O[C@@H]2C=C[C@H]1CC2,3.6,3622,1.5,0.1,-0.7,-1.7,.,.
Cc1cc(C)n2cc(CSCc3ccco3)nc2n1,11.4,3245,-1.4,-4.7,-0.6,8.4,.,.
CCOC(=O)CCc1c(C)n(CC)c2cc(-c3ccccc3OC)nn2c1=O,7.6,2380,-1.1,6.8,0.3,66.5*,+,+
COc1ccc(OC)c(-n2c(N)c(C(=O)NCC3CCCO3)c3nc4ccccc4nc32)c1 (centres undefined),3.4,3868,5.4,?,11.1,4.5,.,.
COc1ccc(CN2C(=O)Cc3c2nc(N)c2c(N)nc(N4CCOCC4)c(C#N)c32)cc1,5.6,4234,-2.6,-0.9,1.3,41.3*,+,+
COc1cc(NC(=O)c2ccc(-c3cn[nH]c3)c3ccoc23)cc(OC)c1OC,13.3,3623,-2.0,-2.9,-0.3,0.3,.,.
